Compound activity (PubChem)
Hits are enriched below; roughly 8.7% of the tested compounds scored in any of these assays.
JMJD2A Tudor inh = inhibitors of human JMJD2A Tudor domain; AlphaScreen JMJD2A-Tudor / H3K4me3 peptide binding; 4.4% of 390,000 active; AID 504339; O75164; Potency, µM (doses to about 114 µM), inactives show top-dose activity change, negative = inhibition, usual class: inhibitors; note: % is set by controls: 0 for no effect and ±100 for the full control effect; nearly all actives have a fitted effect of over 50% in size
Target sequence (O75164 whole entry, looked up, the tested form may be a part): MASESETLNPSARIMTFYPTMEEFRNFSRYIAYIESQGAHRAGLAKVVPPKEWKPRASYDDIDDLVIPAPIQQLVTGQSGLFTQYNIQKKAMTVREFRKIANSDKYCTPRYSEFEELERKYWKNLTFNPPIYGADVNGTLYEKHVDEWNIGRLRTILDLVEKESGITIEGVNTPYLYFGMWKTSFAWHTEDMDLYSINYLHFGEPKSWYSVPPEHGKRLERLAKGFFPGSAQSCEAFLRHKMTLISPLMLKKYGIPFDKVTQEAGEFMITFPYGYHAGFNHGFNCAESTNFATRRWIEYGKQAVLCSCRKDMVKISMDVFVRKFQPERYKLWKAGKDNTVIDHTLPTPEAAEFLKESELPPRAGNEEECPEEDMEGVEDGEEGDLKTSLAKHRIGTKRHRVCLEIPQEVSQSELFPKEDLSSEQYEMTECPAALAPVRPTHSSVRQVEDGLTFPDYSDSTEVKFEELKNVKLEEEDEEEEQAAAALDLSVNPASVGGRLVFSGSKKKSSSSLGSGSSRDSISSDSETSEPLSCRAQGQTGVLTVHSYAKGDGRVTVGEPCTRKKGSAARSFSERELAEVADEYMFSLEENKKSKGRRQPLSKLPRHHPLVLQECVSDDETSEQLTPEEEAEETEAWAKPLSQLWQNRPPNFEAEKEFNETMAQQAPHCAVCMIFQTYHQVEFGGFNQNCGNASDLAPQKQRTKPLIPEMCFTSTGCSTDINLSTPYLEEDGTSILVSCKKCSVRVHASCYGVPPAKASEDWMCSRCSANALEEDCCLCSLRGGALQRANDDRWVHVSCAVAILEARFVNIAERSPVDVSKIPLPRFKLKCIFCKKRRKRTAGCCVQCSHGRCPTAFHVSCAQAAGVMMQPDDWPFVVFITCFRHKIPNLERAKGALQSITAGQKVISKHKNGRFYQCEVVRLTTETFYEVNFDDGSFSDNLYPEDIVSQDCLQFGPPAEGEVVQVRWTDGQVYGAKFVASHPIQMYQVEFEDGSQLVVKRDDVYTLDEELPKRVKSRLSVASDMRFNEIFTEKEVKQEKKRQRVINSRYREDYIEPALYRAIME
Sfp PPTase inh = inhibitors of Bacillus subtilis Sfp phosphopantetheinyl transferase. Biochemical Sfp PPTase activity, qHTS. Q9F4F7. Potency, µM, for the others: largest response in the series, negative = inhibition, usual class: inhibitors. 3.5% of 310,000 active. AID 1490;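 note: the enzyme is Sfp with the accession as filed and its product quenches rhodamine fluorescence; 0% = enzyme reaction without inhibitor and -100% = no enzyme wells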
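Buffer: 50 mM Hepes-Na pH 7.6, 10 mM MgCl2, 0.01% Nonidet P-40, 0.01% BSA. Enzyme 15 nM, pre-exposed to compound 15 min; substrates then added and fluorescence change tracked over 30 min.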
12-LOX inh = inhibitors of human 12S-lipoxygenase ALOX12; purified 12hLO, xylenol orange hydroperoxide absorbance; Potency, µM (series often up to 108 µM), without a hit: at the highest dose activity change, negative = inhibition, most hits filed as inhibitors; 1.1% of 580,000 active; AID 1671190; note: % is set by controls: 0 for no effect and ±100 for the full control effect
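Hydroperoxide product was detected by ferrous iron/xylenol orange as the 573 to 405 nm absorbance ratio. Arachidonic acid at 40 uM (final) was turned over for 30 min at room temperature by 150 nM human 12hLO, pH 7.0 Hepes buffer, after 15 min compound preincubation.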
BAZ2B block = BAZ2B (human) inhibition | Q9UIF8 | AlphaScreen BAZ2B-H3K14Ac peptide displacement | Potency, µM (doses to about 114 µM), for the others: at the highest dose activity change, negative = inhibition, actives largely listed as inhibitors | 4.4% of 360,000 active | AID 504333; note: % is set by controls: 0 for no effect and ±100 for the full control effect; nearly all actives have a fitted effect of over 60% in size
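Inhibition is scored as reduced AlphaScreen emission. The BAZ2B/b-H3(5-23)K14Ac complex (50 nM each) in PBS pH 7.4, 0.01% Tween-20 meets compound (up to 110 uM) for 30 min at RT before bead addition.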
HP1b chromo inh = blocks HP1-beta chromodomain binding to methylated histone tails. P83916. AlphaScreen HP1-beta / biotin-H3K9me3 peptide binding. Potency, µM (series often up to 114 µM), for inactives: at the highest dose activity change, negative = inhibition, actives largely listed as inhibitors. 0.56% of 390,000 active; note: nearly all actives have a fitted effect of over 70% in size
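Compound inhibition of the preformed complex between 50 nM HP1-beta and 50 nM biotinylated H3K9me3 peptide was read by AlphaScreen. Buffer was PBS pH 7.4 with 0.01% Tween-20. Incubations ran 30 min at room temperature, with 10 ug/mL donor/acceptor beads.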
G9a block = inhibitors of human histone lysine methyltransferase G9a; Q96KQ7; Potency, µM (doses to about 102 µM), for inactives: top-dose activity, negative = inhibition, actives largely listed as inhibitors; 8.8% of 350,000 active; G9a H3K9 monomethylation, AlphaScreen, 2 h; note: % is set by controls: 0 for no effect and ±100 for the full control effect; nearly all actives have a fitted effect of over 75% in size
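AlphaScreen read-out: biotin-H3K9 peptide (500 nM) methylation by 20 nM enzyme with 20 uM SAM, 2 h at room temperature after 15 min compound preincubation; anti-monomethyl H3K9 antibody plus donor/acceptor beads, 10 min dark.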
* = called active by the depositor; ? = inconclusive; nt = no result given; ! = not confirmed by another sample; [ ] = dose if it differs, or a comment. Calls come from the whole dose curve; as a rule, active = well fitted curve in the direction sought with a large enough effect; inconclusive = small, poorly fitted or top-dose-only effect, or another doubt; inactive = no such curve, though single readings can be large; an effect the other way counts as inactive or inconclusive. Potency is the fitted concentration of half-maximal effect.

SMILES	JMJD2A Tudor inh	Sfp PPTase inh	12-LOX inh	BAZ2B block	HP1b chromo inh	G9a block
C/C(=N/NC(=O)c1ccccn1)c1ccc(O)cc1	?	-25%	0%	50µM*	59%	nt
Cc1ccc(C(=O)Nc2ccc3oc(-c4ccc(F)cc4)nc3c2)cc1[N+](=O)[O-]	nt	nt	8%	nt	nt	nt
O=[N+]([O-])c1ccc(Oc2ccc(F)cc2)c2ccncc12	?	-7%	?	50µM*	-34%	?
CN(c1ccccc1)S(=O)(=O)c1ccc(NC(=O)c2nc(S(C)(=O)=O)ncc2Cl)cc1	?	28µM*	?	-26%	2%	11µM*
O=C(COC(=O)/C=C/c1ccco1)NCc1ccco1	79µM*	50µM*	-18%	45µM*	-10%	32µM*
N#CC1=C(S)N(c2ccccc2)C(c2ccc(-c3ccccc3Cl)o2)NC1=O (centres undefined)	?	40µM*	?	?	?	?
COc1cccc(CNC(=O)CSc2nc(C3CC3)nc3ccccc23)c1	nt	nt	-8%	nt	nt	nt
O=C(CSc1ccc2nnc(-c3cccs3)n2n1)N1CCCC1	-3%	-21%	-1%	?	47%	18µM*
Nn1c(Cc2ccc(Br)cc2)n[nH]c1=S	7.1µM*	35µM*	28µM*	?	?	2.2µM*
COCCCN=C1NN=C(c2cc(C)n(Cc3ccco3)c2C)CS1	?	?	-20%	?	-3%	?
CO/N=C(\C(=O)N[C@@H]1C(=O)N2C(C(=O)O)=C(COC(N)=O)CS[C@H]12)c1ccco1	25µM*	-11%	5%	-6%	15%	?
CC(=O)c1c(C)[nH]c(-c2ccccc2)c1C	?	2%	-3%	50µM*	-26%	-9%[59 µM]
CCc1noc(-c2ccn3c(CNC(=O)Cc4cccc(F)c4)nnc3c2)n1	nt	nt	4%	nt	nt	nt
COc1ccc(-c2noc(-c3cccn3CC(=O)NCc3ccc(F)cc3Cl)n2)cc1F	nt	nt	33%	nt	nt	nt
O=C(CCN1C(=O)c2ccccc2C1=O)Nc1ccccc1C(F)(F)F	-10%	-27%	-17%	1%	38%	45µM*
Cc1nc(CCNC(=O)CC2C(=O)NCCN2Cc2ccccc2)sc1C (centres undefined)	-8%	-14%	65%	-10%	34%	nt
COc1ccc(-c2csc(NC(=O)CSc3nnc(Nc4ccccc4C)s3)n2)cc1	-14%	16%	-9%	-15%	19%	11µM*
O=[N+]([O-])c1cccc(S(=O)(=O)Nc2ccc(S(=O)(=O)N3CCCC3)cc2)c1	-8%	nt	0%	nt	38%	nt
CN(C)CCSc1nnc2[nH]c3ccccc3c2n1	-9%	-25%	-24%	-4%	26%	1.4µM*
COc1cc(C(=O)Oc2ccc(Br)cc2C(=S)N2CCOCC2)cc(OC)c1OC	-36%	32µM*	?	-30%	?	10µM*
O=C(c1ccc(Cl)cc1)[C@@H]1[C@@H]2C(=O)N(c3ccccc3)C(=O)[C@@H]2C2c3ccccc3C=NN21 (some centres undefined)	-32%	-12%	-4%	-11%	27%	20µM*
CC1=NN(C(N)=S)C(=O)C1N=Nc1ccccc1C (centres undefined)	-25%	-3%	0%	-11%	-1%	1%[59 µM]
CCOc1ccc(NC(=O)c2nn(-c3ccccc3OC)c(=O)c3ccccc23)cc1	nt	nt	5%	nt	nt	nt
O=C1CC(N2CCN(c3ccc(Cl)cc3)CC2)C(=O)N1c1ccc(F)cc1 (centres undefined)	-21%	1%	-4%	-17%	36%	-12%
CCOc1ccccc1NC(=O)N1CCCCCCNC(=O)[C@@H]2CCCC[C@@H]21	nt	nt	1%	nt	nt	nt
SMILES	JMJD2A Tudor inh	Sfp PPTase inh	12-LOX inh	BAZ2B block	HP1b chromo inh	G9a block
CNS(=O)(=O)c1cccc(C(=O)OCC(=O)c2ccc(S(=O)(=O)N3CCCCC3)cc2)c1	-14%	nt	0%	-34%	41%	28µM*
CC(=O)OCCCNc1cc(Sc2nc3ccccc3s2)c2nonc2c1[N+](=O)[O-]	-26%	2.5µM*	nt	-27%	11%	?
O=C1NC2(CN(Cc3cncs3)C2)Oc2ccccc21	nt	nt	25%[176 µM]	nt	nt	nt
O=C(CN1CCCC1)Nc1ccc(OC(F)(F)F)cc1	0.79µM*	-21%	?	?	?	nt
COc1cc2ccccc2cc1C(=O)N1CCC(C(=O)c2ccc3c(c2)OCCO3)CC1	nt	nt	-7%	nt	nt	nt
Cc1ccc(N2C(=O)[C@@H]3[C@H](C2=O)C2CCCN2[C@@H]3C(=O)c2ccccc2)cc1 (some centres undefined)	56µM*	56µM*	45µM*	?	12%	-2%[2.33 µM]
Cc1ccc(CN2CCN(CC(=O)NC3CCC(C(C)(C)C)CC3)CC2)o1 (centres undefined)	nt	nt	-20%	nt	nt	nt
Cc1ccccc1NC(=O)CSC1=NS(=O)(=O)c2ccccc2N1Cc1ccccc1	nt	nt	17%	nt	nt	nt
CC(=O)OCCCNc1cc(Sc2ccc(C)cc2)c2nonc2c1[N+](=O)[O-]	?	11%	-26%	7%	?	-48%[59 µM]
Cc1ccc(N2CC(C(=O)N3CCC(C(=O)Nc4nnc(C(C)C)s4)CC3)CC2=O)cc1 (centres undefined)	-4%	-14%	?	12%	-14%	45µM*
COc1ccc(CN2CCCN(C)CC2)c(OC)c1C	8.9µM*	79µM*	-19%	?	?	nt
COc1ccc(CCn2c(-n3nc(C)cc3C)nc3c2c(=O)[nH]c(=O)n3C)cc1	3.2µM*	nt	0%	nt	-14%	nt
CCCn1nnc(NC(=S)NC(=O)CC)n1	2.8µM*	40µM*	?	-33%	?	8.9µM*
COc1ccc(-c2nc3ccccc3c(=O)n2CCOc2ccccc2OC)cc1	nt	nt	-35%	nt	nt	nt
O=C(NNC1=NCCC1)C1CC1	-35%[57.1 µM]	-6%	-10%	?	-18%	13µM*
CCN1CCC(CCNC(=O)C2CCCN(C(=O)c3ccccc3)CCC(=O)NCC2)CC1 (centres undefined)	nt	nt	30%	nt	nt	nt
COc1ccc(OCc2cc(C(=O)NC(CO)C(C)C)no2)c2ccccc12 (centres undefined)	nt	nt	35%	nt	nt	nt
COc1ccc(CN2CCCC(C(=O)N3CCCCC3)C2)cc1OC (centres undefined)	20µM*	-1%	-21%	71µM*	9%	2.8µM*
COc1cc(N=Nc2ccc(C(=O)N(C)C)cc2)c(C)cc1N	3.5µM*	nt	-26%	nt	20µM*	nt
NC(=O)Nc1ccc(Oc2ncc(C(F)(F)F)cc2Cl)cc1	?	12%	2%	-4%	-11%	5%
CCOc1ccc2nc(N3C(=O)CNC3=S)sc2c1	-15%	-13%	0%	-21%	32%	8%
Cc1cc(N=Nc2ccc(Cl)cc2)cc(CN2CCCC2)c1O	28µM*	-12%	?	10µM*	20µM*	nt
O=C(Nc1cccc2cccnc12)c1cc(-c2ccccc2)nc2ccccc12	nt	nt	-25%	nt	nt	nt
COc1ccc(CN2CCC(C(=O)N3CCCC(C)C3)CC2)cc1OC (centres undefined)	18µM*	4%	-15%	50µM*	-16%	18µM*
